In the library only some 19% were active in any assay of this set; here they are far more common.
TDP1 cell noCPT = qHTS for Inhibitors of human tyrosyl-DNA phosphodiesterase 1 (TDP1): qHTS in cells in absence of CPT; DT40 Tdp1-/- hTDP1 cells, no CPT, ATP luminescence, 48 h; Potency, µM (top dose mostly 46.2 µM), without a hit: top-dose activity change, negative = growth inhibition, hits mostly inhibitors; 420,000 compounds, 15% hits; further: potency means the concentration at half of the fitted maximal effect; on the % scale 0 is the no-effect control and ±100 the full control effect; nearly all actives have a fitted effect of over 55% in size
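Cells were dispensed at 400 per well, compounds added by pin tool, plates incubated ≥48 hr at 37 °C, then CellTiter-Glo added for 30 min at room temperature before luminescence reading. Line: DT40 Tdp1-/- complemented with hTDP1; camptothecin omitted.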
TGFb SMAD3 inh = TGF-b pathway inhibition; AID 588855; 410,000 compounds, 1.2% hits; Potency, µM (doses to about 46.1 µM), inactives show at the top dose activity, negative = inhibition, most hits filed as inhibitors; HepG2 CAGA-GFP TGF-b/SMAD3 reporter, GFP fluorescence, 18 h; TGF-beta stimulated, 500 pg/mL final; further: potency means the concentration at half of the fitted maximal effect; on the % scale 0 is the no-effect control and ±100 the full control effect; nearly all actives have a fitted effect of over 65% in size
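Per well, imaged GFP fluorescence of HEPG2 CAGA-GFP cells gives the signal; cells get compound, then TGF-beta (500 pg/mL final), 18 h at 37 degrees C; %Activity versus -TGF-beta and +DMSO controls.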
TDP1 cell CPT = growth inhibition of DT40 Tdp1-/-;hTDP1 cells with camptothecin (screen for TDP1 inhibitors) | chicken DT40 Tdp1-/-;hTDP1 cells + 20 nM CPT, ATP luminescence, 48 h | Potency, µM (top dose mostly 46.2 µM), for inactives: top-dose activity change, negative = growth inhibition, actives largely listed as inhibitors | 420,000 compounds, 12% hits | AID 686979; further: potency means the concentration at half of the fitted maximal effect; on the % scale 0 is the no-effect control and ±100 the full control effect; nearly all actives have a fitted effect of over 55% in size
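Chicken DT40 Tdp1-/- cells complemented with human TDP1, 400 cells/well, exposed to compounds plus 20 nM camptothecin for at least 48 h at 37 C; viability read as ATP content by CellTiter-Glo luminescence.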
IL-1B inflam inh = blocks inflammasome-driven IL-1 beta release. activity change, % at 57.5 µM. AID 743279. 360,000 compounds, 4.7% hits. THP-1 LPS/ATP IL-1B secretion, AlphaLISA, 16 h; active compounds read low; in the data active means activity change below about -50%; inconclusive means mostly about -30% to -49%; further: on the % scale 0 is the no-effect control and ±100 the full control effect
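THP-1 cells pretreated 1 hr with compounds (up to 57.5 uM final), then stimulated with LPS (250 ng/mL final) plus ATP (1.25 mM final); secreted IL-1B measured by AlphaLISA after 16 hr, decreased signal indicating inhibition.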
ASM inhibitor = human S-ASM enzyme inhibition; P17405; placental ASM, HMU-PC fluorogenic substrate, 60 min; Potency, µM (top dose mostly 57.5 µM), for inactives: top-dose activity change, negative = inhibition, actives largely listed as inhibitors; 340,000 compounds, 0.006% hits; AID 504937; further: potency means the concentration at half of the fitted maximal effect
Target sequence (P17405 47-631 limits assumed): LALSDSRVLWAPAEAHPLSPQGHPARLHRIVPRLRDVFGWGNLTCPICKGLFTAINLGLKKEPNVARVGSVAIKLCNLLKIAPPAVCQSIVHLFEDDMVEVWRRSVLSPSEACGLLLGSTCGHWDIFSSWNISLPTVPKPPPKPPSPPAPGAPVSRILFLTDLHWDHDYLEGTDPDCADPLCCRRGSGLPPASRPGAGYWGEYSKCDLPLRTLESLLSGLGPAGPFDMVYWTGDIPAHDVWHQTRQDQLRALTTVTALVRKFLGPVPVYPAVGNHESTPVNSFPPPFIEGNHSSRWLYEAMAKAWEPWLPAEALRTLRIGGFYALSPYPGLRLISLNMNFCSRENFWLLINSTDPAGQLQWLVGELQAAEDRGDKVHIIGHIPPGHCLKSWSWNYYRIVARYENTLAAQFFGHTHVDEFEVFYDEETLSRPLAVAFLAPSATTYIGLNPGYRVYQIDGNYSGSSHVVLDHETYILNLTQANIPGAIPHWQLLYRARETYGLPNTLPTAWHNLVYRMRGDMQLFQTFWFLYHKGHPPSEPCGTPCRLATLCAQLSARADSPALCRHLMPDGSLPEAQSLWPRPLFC
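Fluorescence read-out (Ex 386 nm, Em 447 nm) after stopping the reaction at pH 10. Enzyme: ASM from human placenta; substrate HMU-PC0, 9 uM final; 60 min, 37 °C. Compound preincubation 10 min, ambient temperature.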
HepG2 viability = counter-screen for TGF-b inhibitors: cytotoxicity in HepG2 cells; HepG2 CAGA-GFP viability, ATP luminescence, 18 h; Potency, µM (titrated, usually from 46.1 µM), inactives show top-dose activity change, negative = cytotoxicity, most hits filed as cytotoxic; 410,000 compounds, 0.76% hits; AID 588856; further: potency means the concentration at half of the fitted maximal effect
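CellTiter-Glo luminescence gave cytotoxicity after 18 hours at 37 degrees C. The cells were HepG2 CAGA-GFP in 1% FBS DMEM, stimulated with 500 pg/mL TGF-beta after compound addition. %Activity was normalised to no-cell wells (complete cell-killing) and DMSO (no toxicity), and curves were fitted and classified.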
Active calls of the source: *; ? = inconclusive; . = not tested or not shown. Unless noted, the call rests on the fitted dose curve; in most records, active means well fitted curve in the direction sought with a large enough effect; inconclusive means small, poorly fitted or top-dose-only effect, or another doubt; inactive means no such curve, though single readings can be large; an effect the other way counts as inactive or inconclusive.

SMILES | TDP1 cell noCPT | TGFb SMAD3 inh | TDP1 cell CPT | IL-1B inflam inh | ASM inhibitor | HepG2 viability
NC(=O)COc1ccc(Nc2nnc(-c3ccc(O)cc3)c3ccccc23)cc1 | 3% | -4% | 20% | -27 | -5% | -5%
CCCn1c(=O)[nH]c2nc(-c3ccc(S(=O)(=O)O)cc3)[nH]c2c1=O | -11% | . | -20% | . | . | .
Cc1ccc(CSc2nc3cccnc3n2Cc2ccc(C(=O)NCc3ccco3)cc2)cc1 | -28% | -28% | -11% | . | . | -23%
N#Cc1cccc(-c2cncnc2NCc2ccccc2)c1 | -17% | . | -8% | . | . | .
COCCCN1CN(Cc2ccccc2)CNC1=S | -7% | 3% | ? | 20 | 2% | -27%
CC(=O)O/N=C/c1c(Cl)n(C)c2ccccc12 | -11% | 8% | -10% | 10 | 3% | 12%
Cc1ccc(C(=O)N2CCCC(C(=O)c3cc(F)ccc3F)C2)s1 (configuration not stated) | ? | -25% | ? | -27 | -2% | -5%
Nc1cc(Nc2ccc(Br)cc2)nc(N)n1 | ? | -6% | -26% | -71* | -1% | 2%
CC(C)Cc1csc(=S)[nH]1 | 4% | 7% | 1% | 41 | -1% | -2%
CC(C)c1ncc(S(=O)(=O)c2ccc(C(F)(F)F)cn2)c(N)n1 | -17% | -15% | -5% | 19 | -3% | -28%
CCOC(=O)C1=C(C)N(C[C@@H]2CC[C@@H](Cc3ccc(-c4ccccc4)cc3)O2)C(=O)NC1c1ccc(Cl)cc1 (some centres not stated) | 21µM* | ? | ? | -52* | -1% | -19%
O=C(CS)Nc1ccc2ccccc2c1 | 4.1µM* | -12% | 2.9µM* | -95* | -2% | -3%
O=C(Nc1ccc(C(=O)N2CCCC2)cc1)C1CC1 | -2% | -1% | 1% | -8 | 4% | 3%
CC(=O)Nc1ccc(C2=NOC(C)(C)C(=O)N2Cc2cccc(C#N)c2)cc1 | -14% | 8% | -27% | -12 | . | 4%
O=c1c2cccnc2n(Cc2ccc(Cl)cc2)c(=O)n1Cc1ccc(F)cc1 | 8.2µM* | -3% | ? | . | . | 3%
Cc1cc(C(=O)CN2c3cccc4cccc(c34)S2(=O)=O)c(C)n1C | 3.3µM* | -22% | 4.6µM* | 62 | 34% | 4%
CCOc1ccccc1N(C)C(=O)CCS(=O)(=O)c1ccc2c(c1)NC(=O)C(C)S2 (configuration not stated) | 21µM* | -11% | ? | 6 | 3% | -22%
CC(=O)N1CC2(NC(=O)c3ccccc3N2)c2ccccc21 (configuration not stated) | -20% | -6% | 7% | 16 | 199% | -10%
Clc1ccc(C2=Nn3c(Cn4nnc5ccccc54)nnc3SC2)cc1 | -26% | 17% | -27% | -53* | -2% | 3%
Brc1cccc[n+]1CCCCCC[n+]1ccccc1Br | 18µM* | 9% | ? | . | . | -25%
CC1(OC(=O)CCc2ccccc2)C(=O)C=C2C=C(c3ccc(C#N)cc3)N(CCN3CCOCC3)C=C2C1=O (configuration not stated) | -2% | -1% | -4% | 29 | 11% | -27%
CCN(CC)CCCNC(=O)c1ccc2c(c1)NC(=O)C(CS(=O)(=O)Cc1ccc(F)cc1Cl)N2 (configuration not stated) | -2% | -4% | -15% | . | . | -3%
CC(=O)c1ccc(N2CCN(C(=O)C3CCN(S(=O)(=O)Cc4ccccc4)CC3)CC2)cc1 | ? | -1% | -24% | 14 | 1% | -16%
CCCc1ccc(NS(=O)(=O)c2c(C)oc(C)c2C(=O)OC)cc1 | 21µM* | 2% | ? | -8 | 6% | -8%
CCN(CC)S(=O)(=O)c1cc(C(=O)Nc2ccncc2)ccc1Cl | 16µM* | ? | 23µM* | -56* | -2% | -33%
SMILES | TDP1 cell noCPT | TGFb SMAD3 inh | TDP1 cell CPT | IL-1B inflam inh | ASM inhibitor | HepG2 viability
FC(F)(F)c1ccccc1-c1cc(NCCN2CCOCC2)ncn1 | -1% | . | -4% | . | . | .
N#CC(=C=[N-])c1nc2ccccc2nc1-[n+]1cccc(NC(=O)c2cccs2)c1 | 6.5µM* | 12% | 5.8µM* | 19 | 4% | 17%
C[C@]12CCC3C(CC[C@H]4CCCC[C@]34C)C1CC[C@@]2(O)CNCCO (some centres not stated) | ? | -3% | 13µM* | 2 | -5% | -23%
O=C(NCCN1C(=O)S/C(=C\c2ccc(OC(F)F)cc2)C1=O)[C@@H]1CCCN1C(=O)c1cccs1 | ? | -16% | ? | ? | -7% | -22%
CC(=O)Oc1ccc(/C=N\NC(=O)c2cc3c(ccc4ccccc43)o2)cc1 | ? | 0% | ? | ? | 15% | 10%
COc1ccc(/C=C2\COc3ccccc3C2=O)c(OC)c1 | ? | ? | 21µM* | 2 | -1% | 3%
CCCCNS(=O)(=O)c1cccc(NC(=O)[C@@H]2O[C@H](CO)[C@@H](O)[C@H]2O)c1 | 9% | 3% | -2% | 0 | . | 4%
O=C1CN(S(=O)(=O)c2ccc(F)cc2)CCN1 | -5% | -7% | 2% | -15 | 0% | -3%
Cc1ccc(-c2nc(-c3cc4c([nH]c3=O)CC(C)(C)CC4=O)sc2C)cc1 | ? | 4% | ? | . | . | 2%
CCOc1ccc(CCNC(=O)c2ccc3[nH]c(C)c(C)c3c2)cc1 | 21µM* | 0% | ? | . | . | -28%
O=C(CCC(=O)OCC(=O)c1ccc([N+](=O)[O-])cc1)Nc1ccccc1Cl | ? | 18% | 18µM* | 5 | 0% | 3%
COc1ccc(/C=N\NC(=O)CCN2CCN(c3ccccc3)CC2)cc1OC | -22% | -1% | -3% | 3 | 1% | -1%
COC(=O)N1CCN(c2ccc(Cl)c(Cl)c2)CC1 | ? | -4% | ? | -7 | -1% | -27%
CCN(c1ccccc1)S(=O)(=O)c1ccc(NC(=O)c2nc(SC)ncc2Cl)cc1 | 21µM* | ? | 12µM* | . | . | -48%
C=CC[C@@H](CC(=O)N(CCO)Cc1ccccc1)C(=O)N[C@@H](COC(=O)[C@@H](CC=C)Cc1ccc(F)cc1)Cc1c[nH]c2ccccc12 | 16µM* | ? | ? | -52* | -4% | -18%
Cc1cccc(NC(=S)/N=C(\N)Nc2nc(C)c3ccccc3n2)c1 | ? | ? | 18µM* | -27 | -9% | -29%
